ClpP mod: qHTS Assay for Activators of ClpP; Potency, µM (top dose mostly 57.5 µM), without a hit: at the highest dose activity change, negative = active; ATP-dependent Clp protease proteolytic subunit (Bacillus subtilis (strain 168)), P80244; purified B. subtilis ClpP, FRET peptide cleavage, 20 min; 1.9% of 340,000 active; active = well fitted falling curve with a large enough effect; inconclusive = small, poorly fitted or top-dose-only effect; inactive = no such curve, though single readings can be large or run the other way; note: potency is the fitted concentration of half-maximal effect; the source files actives as falling curves though it sought activators and does not explain the sign; nearly all actives have a fitted effect of over 65% in size
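FRET quenching reversal measured ClpP activation: 10 microg/mL B. subtilis ClpP at pH 8 with the FRET-FV decapeptide, read at 430 nm after 320 nm excitation. The 20-min minus 0-min signal was scaled between DMSO/no-enzyme wells and ADEP (5.8 microM final).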
D3 ag: activates the human D3 dopamine receptor. P35462. D3R DiscoveRx beta-arrestin cells, luminescence, 90 min. max activation, %. 0.58% of 410,000 active. AID 652048; in the data active = max activation above about 30%; note: 0% is about no effect
Target sequence (P35462 whole entry, looked up): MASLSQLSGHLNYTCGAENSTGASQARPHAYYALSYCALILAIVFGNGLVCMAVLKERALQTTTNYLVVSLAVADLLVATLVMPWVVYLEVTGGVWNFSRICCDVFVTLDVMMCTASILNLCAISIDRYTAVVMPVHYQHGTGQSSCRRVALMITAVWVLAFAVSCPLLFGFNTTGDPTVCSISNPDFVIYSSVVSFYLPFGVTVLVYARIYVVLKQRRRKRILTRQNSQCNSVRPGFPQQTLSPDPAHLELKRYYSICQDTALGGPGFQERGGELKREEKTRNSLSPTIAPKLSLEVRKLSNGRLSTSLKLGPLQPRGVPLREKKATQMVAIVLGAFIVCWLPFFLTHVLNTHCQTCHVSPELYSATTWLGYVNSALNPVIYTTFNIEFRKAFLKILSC
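Cells at 1500/well, incubated overnight, then treated with pinned compounds (dopamine as control) for 90 min at 37 degrees C. DiscoveRx reagent added for 30 - 60 minutes at room temperature; luminescence read.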
DT40 TDP1 CPT: growth inhibition of DT40 Tdp1-/-;hTDP1 cells with camptothecin (screen for TDP1 inhibitors) | chicken DT40 Tdp1-/-;hTDP1 cells + 20 nM CPT, ATP luminescence, 48 h | Potency, µM (doses to about 46.2 µM), without a hit: at the highest dose activity change, negative = growth inhibition, usual class: inhibitors | 12% of 420,000 active; note: potency is the fitted concentration of half-maximal effect; % is set by controls: 0 for no effect and ±100 for the full control effect; nearly all actives have a fitted effect of over 55% in size
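Cell growth measured by CellTiter-Glo luminescence after a minimum 48 h, 37 C compound exposure with 20 nM CPT in Tdp1-knockout DT40 cells stably expressing hTDP1, seeded 400/well; qHTS titration format.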
IL1B secr inh: inhibitors of inflammasome signaling (IL-1 beta secretion); THP-1 LPS/ATP IL-1B secretion, AlphaLISA, 16 h; active compounds read low; activity change, % at 57.5 µM; 4.7% of 360,000 active; AID 743279; in the data active = activity change below about -50%; inconclusive = mostly about -30% to -49%; note: % is set by controls: 0 for no effect and ±100 for the full control effect
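THP-1 cells pretreated 1 hr with compounds (up to 57.5 uM final), then stimulated with LPS (250 ng/mL final) plus ATP (1.25 mM final); secreted IL-1B measured by AlphaLISA after 16 hr, decreased signal indicating inhibition.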
DT40 TDP1 no CPT: qHTS for Inhibitors of human tyrosyl-DNA phosphodiesterase 1 (TDP1): qHTS in cells in absence of CPT | Potency, µM (highest dose often 46.2 µM), for the others: at the top dose activity change, negative = growth inhibition, hits mostly inhibitors | DT40 Tdp1-/- hTDP1 cells, no CPT, ATP luminescence, 48 h | 15% of 420,000 active | AID 686978, 2013; note: potency is the fitted concentration of half-maximal effect; % is set by controls: 0 for no effect and ±100 for the full control effect; nearly all actives have a fitted effect of over 55% in size
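A cellular qHTS used chicken DT40 cells lacking endogenous Tdp1 but carrying stably transfected human TDP1. Compounds were applied without camptothecin, and cell growth kinetics were judged by ATP-dependent luminescence after ≥48 hr.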
D3 antag: blocks the human D3 dopamine receptor; D3R cells, DiscoveRx beta-arrestin luminescence, antagonist mode; active compounds read low; max response, negative = inhibition, %; 2.5% of 360,000 active; in the data active = max response below about -50%; inconclusive = no clear call, values can overlap the other calls; note: % is set by controls: 0 for no effect and ±100 for the full control effect
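Cells plated overnight at 1500 cells/well, then exposed to library compounds with dopamine controls for 90 minutes at 37 degrees C. DiscoveRx reagent added for 30–60 minutes at room temperature; luminescence read, quantitative HTS format.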
An asterisk follows results filed as active; i = inactive; ? = inconclusive; . = not tested or not shown; [ ] = remark or other dose. Only some compounds are listed: those with a hit (about 21% of all), similar ones and a draw of the others. Unless noted, calls come from the whole dose curve; as a rule, active = well fitted inhibition curve with a large enough effect; inconclusive = small, poorly fitted or top-dose-only effect; inactive = flat fitted curve, though single readings scatter.

SMILES	ClpP mod	D3 ag	DT40 TDP1 CPT	IL1B secr inh	DT40 TDP1 no CPT	D3 antag
O=C(COc1cccc(Br)c1)N/N=C/c1ccc2c(c1)OCCO2	-0.5%	7.4	4.7%	-15.4	-24.7%	7.8
CCOC(=O)c1c(NC(=O)c2ccc(N3C(=O)C4C5C=CC(C5)C4C3=O)cc2)sc2c1CCCC2 (configuration not stated)	-5.8%	3.9	?	-2.2	23.1µM*	1.0
COc1ccc(NC(=O)C(c2ccncc2)n2c(=O)c(-c3ccccc3)nc3ccccc32)cc1 (configuration not stated)	4.7%	-6.9	?	-56.1*	?	-9.9
CCCC(=O)NCC(c1ccc2c(c1)OCO2)N1CCN(c2ccccc2)CC1 (configuration not stated)	-1.1%	-21.5	?	.	?	.
O=C(CCc1nnc(-c2ccc(-c3ccccc3)cc2)o1)NCCc1ccccn1	.	4.0	?	8.3	?	14.3
COc1ccc(-c2sc3ccccc3c2-c2cc(OC)ccc2C=O)cc1	-15.5%	6.8	?	78.1	20.6µM*	34.9
Cc1cc(OCC(O)CN(CCO)CCO)ccc1Cl (configuration not stated)	-1.3%	0.9	-3.0%	-8.5	-8.8%	-26.2
COc1ccccc1-c1cc(C(F)(F)F)n2ncc(C(=O)N3CCc4ccccc4C3)c2n1	-8.7%	1.8	?	i	23.1µM*	2.6
Cc1ccc(CNC(=O)c2ccc(CSCc3c(F)cccc3Cl)o2)cc1	1.2%	5.1	-29.8%	.	-14.3%	.
Cc1cccc(OCC(=O)N2CCN(c3nnc(-c4ccccc4)c4ccccc34)CC2)c1	-1.3%	7.8	?	-21.6	18.4µM*	-1.2
COC(=O)c1sccc1S(=O)(=O)N1CCC(n2c(CC3CCCC3)nc3cccnc32)CC1	.	.	1.5%	.	-14.8%	.
O=C(N/N=C/c1cc(O)ccc1Br)c1cccnc1	-4.4%	5.5	5.8µM*	174.7	2.91µM*	14.0
COc1ccc(F)cc1S(=O)(=O)NCCCn1ccnc1	.	3.3	27.6%	35.1	4.1%	24.4
COc1cccc(C(O)c2ncc(-c3cccc4ccccc34)[nH]2)c1 (configuration not stated)	4.2%	-9.3	16.4µM*	-7.5	9.2µM*	-14.2
CCOC(=O)C1CCC(CN(Cc2cccc(Br)c2)S(=O)(=O)c2ccc(Cl)cc2)CC1 (configuration not stated)	-0.9%	-11.4	29.1µM*	.	20.6µM*	.
CC(C)N=c1cc2n(-c3ccc(Cl)cc3)c3ccccc3nc-2cc1Nc1ccc(Cl)cc1	2.0%	-33.5	13µM*	-14.8	16.4µM*	?
COc1ccc(C2OC3=C(Nc4cc(C)c(C)cc4N3)C2=O)cc1 (configuration not stated)	0.9%	1.9	4.5%	5.7	-1.3%	2.6
COC(=O)c1scc(-c2ccc(C)cc2)c1S(=O)(=O)N1CCN(c2cccc(OC)c2)CC1	-0.3%	-14.2	9.2µM*	.	5.8µM*	.
Cc1ccc(Nc2sc(C(=O)c3ccccc3)c(N)c2S(=O)(=O)c2ccccc2)c(C)c1	-13.9%	5.8	?	.	14.6µM*	.
CS(=O)(=O)N1CCc2cc(-c3csc(NC(=O)Cc4cccs4)n3)ccc21	-0.2%	13.7	13µM*	-65.4*	8.2µM*	33.6
CC1CCC(NC(=O)N(CCCl)N=O)CC1 (configuration not stated)	-1.4%	-14.9	?	-12.9	-21.8%	-3.2
Cc1onc(-c2ccc3c(c2)OCO3)c1-c1ccc2[nH]ccc2c1	1.9%	-36.5	18.4µM*	-57.5*	16.4µM*	0.0
O=C(c1cnccn1)N1CCC2(CC1)CCN(c1ccncc1)CC2	.	.	-4.2%	.	-28.5%	.
O=C1N=C(N2CCCCC2)S/C1=C\c1ccc(Br)cc1	-1.3%	-1.3	-22.5%	-14.4	?	-2.5
Cc1ccc(C)c(NC(=O)CCN2CCC(C)CC2)c1	0.9%	-6.0	-22.0%	0.0	-0.3%	-3.1
O=C(CSc1nnnn1-c1ccccc1)NCC1(N2CCOCC2)CCCCC1	-1.8%	7.6	-14.9%	1.4	-7.0%	13.9

Screening data (PubChem)
